Bioassay records (PubChem BioAssay)
An excerpt weighted towards active compounds, which were near 2.8% of everything screened.
esBAF inh – blocks esBAF chromatin remodeling in mouse ES cells | Bmi1-luciferase knock-in reporter, 24 h; 100% = twice the neutral-well signal | reporter increase, % at 12.5 µM | 2% of 350,000 active; in the data active = activation above about 40%; inconclusive = no clear call, values can overlap the other calls;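 note: a rise in the Bmi1 reporter signal indicates esBAF inhibition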
Wnt act – activates Wnt/beta-catenin signaling in a reporter cell assay. activator, plate reader. activation, % at 9.35 µM. 1.2% of 300,000 active; in the data active = activation above about 30%, passing the limit was not always enough; inconclusive = no clear call, values can overlap the other calls
FXN GAA850 act – increases GAA850 frataxin promoter reporter activity; 0.56% of 360,000 active; HEK293 lucGAA850 FXN promoter luciferase reporter, 24 h; percent of 10 µM SAHA response; AID 540364; activation, % at 6 µM;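 active = activation above the average of all compounds screened plus 3 SD, cutoff fixed separately per campaign, cut at about 7.5% in these data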
MITF TRPM1 HTS – MITF TRPM1 promoter activation in melanoma cells; activation, % at 12.5 µM; 0.75% of 300,000 active; SK-MEL-5 TRPM1-promoter luciferase, 24 h; % of positive control, neutral wells = 0;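 active = mean activation of at least 80% with every replicate also reaching 80%; inconclusive = mean reaches 80% but some replicate falls short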
GAA30 counter – activates GAA30 frataxin promoter, counter-screen for GAA850 activators; shares compounds with FXN GAA850 act; HEK293 lucGAA30 FXN promoter luciferase, 24 h; DMSO = 0%, 5 µM ipriflavone = 100%; activation, % at 6 µM; 66% of 1,900 active; AID 588350;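 active = mean activation above the mean of solvent-only control wells plus 3 SD, cut at about 22% in these data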;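 note: counterscreen of GAA850 promoter hits where activity marks nonselective or luminescence artifacts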
GAA850 confirm – confirmation of GAA850 frataxin (FXN) promoter activators. HEK293 lucGAA850 FXN promoter luciferase reporter, 24 h; 100% = activation by SAHA. shares compounds with FXN GAA850 act. 86% of 1,900 active. activation, % at 6 µM;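 active = mean activation above a set limit taken from the primary screen, cut at about 8% in these data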
Of the large screens only hits and unclear results are named; the others gave an inactive call (follow-up assays come after a bar, where shown).

CCN1C(=S)SC(=O)C1=C1C=C(C)OC(C)=C1	MITF TRPM1 HTS 90.7 (no result: esBAF inh, Wnt act)
Cc1cc(C)nc(NC(=O)c2cc3ccccc3o2)n1	none
O=C(c1ccco1)N1CCN(C(=O)c2ccc(-c3ccccc3Cl)o2)CC1	esBAF inh 56, FXN GAA850 act 7.6, MITF TRPM1 HTS inconclusive | GAA30 counter 88 | GAA850 confirm 30
COc1ccccc1Nc1nc2ccccc2n2cnnc12	none
Oc1ccc(Cl)cc1-c1cc(-c2ccccc2)n[nH]1	none
COc1cc2c(cc1OC)-c1cc(NC3CCCCCC3)nc(=O)n1CC2	FXN GAA850 act 12.1 | GAA30 counter 26.1 | GAA850 confirm 12.1
Nc1cc([N+](=O)[O-])cc2oc(-c3ccccc3)cc12	FXN GAA850 act 8.2 | GAA30 counter 94 | GAA850 confirm 33
O=C(NCC[C@@H]1CC[C@H](NS(=O)(=O)c2ccccc2)[C@H](CO)O1)c1ccccc1F	none (no result: Wnt act, FXN GAA850 act, MITF TRPM1 HTS)
C[C@@H]1CN([C@@H](C)CO)C(=O)c2cc(NC(=O)Cn3cnnn3)ccc2O[C@@H]1CN(C)S(C)(=O)=O	none (no result: Wnt act, FXN GAA850 act, MITF TRPM1 HTS)
COc1cc2c(cc1OC)-c1cc(N3CCCc4ccccc43)nc(=O)n1CC2	FXN GAA850 act 10.4 | GAA30 counter inactive | GAA850 confirm 15.6
Cc1ccc(S(=O)(=O)N[C@H]2CC[C@H](CCNC(=O)C3CCCCC3)O[C@@H]2CO)cc1	none (no result: Wnt act, FXN GAA850 act, MITF TRPM1 HTS)
O=C(O)c1cnn(-c2nc(-c3ccc(Cl)c(Cl)c3)cs2)c1C(F)(F)F	FXN GAA850 act 8.1 | GAA30 counter 60 | GAA850 confirm 32
O=C(Nc1ccc(Cl)cc1)OCc1ccccn1	esBAF inh 76.6, Wnt act 54.4 (no result: MITF TRPM1 HTS)
C[C@@H]1CN([C@H](C)CO)S(=O)(=O)c2ccc(Br)cc2O[C@@H]1CN(C)Cc1ccc(-c2ccccc2)cc1	FXN GAA850 act 14 (no result: MITF TRPM1 HTS) | GAA30 counter 24 | GAA850 confirm 11
O=[N+]([O-])c1cccc(NC(=S)N2CCc3ccccc3C2)c1	esBAF inh 58
CNC[C@H]1OCCCC[C@H](C)Oc2ccc(NC(=O)NC3CCCCC3)cc2C(=O)N([C@H](C)CO)C[C@@H]1C	none (no result: Wnt act, FXN GAA850 act, MITF TRPM1 HTS)
N#Cc1ccc(-c2ccc3c(c2)[C@H]2[C@H](CCN2C(=O)C2CC2)[C@@H](CO)N3)cc1	none (no result: Wnt act, FXN GAA850 act, MITF TRPM1 HTS)
C[C@@H]1CCCCO[C@@H](CN(C)C(=O)Cc2ccccc2)[C@H](C)CN([C@H](C)CO)C(=O)c2cc(NC(=O)Nc3ccc(F)cc3)ccc2O1	none (no result: Wnt act, FXN GAA850 act, MITF TRPM1 HTS)
COC(=O)N(C)C[C@@H]1OCc2ccccc2-c2c(n(C)c3ccccc23)C(=O)N([C@H](C)CO)C[C@@H]1C	FXN GAA850 act 16 (no result: MITF TRPM1 HTS) | GAA30 counter 33 | GAA850 confirm 14
O=C(OCc1ccccc1)c1cccc(-c2nnc(-c3ccccc3)o2)c1	none (no result: Wnt act)
COc1cc2c(cc1OC)-c1cc(N3CCCCCC3)nc(=O)n1CC2	FXN GAA850 act 12.7 (no result: Wnt act) | GAA30 counter 30.9 | GAA850 confirm 16.4
CC(=O)O/N=C(\N)c1ccc(-c2csnn2)cc1	esBAF inh 54.0
O=C(Nc1nc(-c2ccc(-c3ccccc3)cc2)cs1)C1CCCO1 (configuration not stated)	none (no result: Wnt act)
CC(C)(C)N1C(=O)[C@H]2[C@@H](c3ccc(Br)cc3)N3C(=O)N(c4ccccc4)C(=O)[C@@]3(Cc3ccccc3)[C@H]2C1=O	FXN GAA850 act 9.9 | GAA30 counter inactive | GAA850 confirm 13.6
Cc1noc(C)c1NC(=O)Nc1ccc2c(c1)C(=O)N(C)[C@H]1CC[C@@H](CC(=O)NCc3ccc(Cl)cc3)O[C@@H]1CO2	none (no result: Wnt act, FXN GAA850 act, MITF TRPM1 HTS)
Cc1c(C(=O)Nc2ccncc2)sc2nc(-c3ccccc3)cn12	none (no result: MITF TRPM1 HTS)
Cc1ccc(S(=O)(=O)N2CCN(S(=O)(=O)c3ccc(C)cc3)C2c2ccccc2)cc1	FXN GAA850 act 8.3 | GAA30 counter inactive | GAA850 confirm inactive
COc1ccc(C(=O)O/N=C(\N)c2ccccc2)cc1	none
Cc1ccc2nc(-c3ccc(NC(=O)COC(=O)c4cncc(Br)c4)cc3)sc2c1	Wnt act inconclusive, FXN GAA850 act 8.4 | GAA30 counter 107.2 | GAA850 confirm 28.6
c1cncc(-c2nn3c(Cn4nnc5ccccc54)nnc3s2)c1	FXN GAA850 act 16 | GAA30 counter inactive | GAA850 confirm inactive
C/C(=N\NC(=O)c1sccc1C)c1ccncc1	FXN GAA850 act 8.2 (no result: esBAF inh) | GAA30 counter 82 | GAA850 confirm 32
CCOC(=O)NC(=O)CSc1nc(-c2ccc(C)c(C)c2)cn1-c1ccccc1	FXN GAA850 act 7.9 (no result: esBAF inh, Wnt act) | GAA30 counter 62.1 | GAA850 confirm 33.9
O=[N+]([O-])c1cccc(-c2nc(-c3ccncc3)no2)c1	none
Nc1ccccc1Nc1cccc(C(F)(F)F)c1	FXN GAA850 act 8.7 (no result: esBAF inh) | GAA30 counter inactive | GAA850 confirm 9.6
COc1ccc(Br)cc1/C=N/NC(=O)c1ccc(COc2ccc3c(c2)CCC3)o1	esBAF inh 55.8
C[C@@H]1CCCCO[C@@H](CN(C)C(=O)Nc2cccc3ccccc23)[C@H](C)CN([C@H](C)CO)C(=O)c2cc(NS(=O)(=O)c3ccc(F)cc3)ccc2O1	none (no result: Wnt act, FXN GAA850 act, MITF TRPM1 HTS)
CCN(CC)S(=O)(=O)c1ccc(C(=O)OCCN2C(=O)c3cccc4c(N5CCOCC5)ccc(c34)C2=O)cc1	FXN GAA850 act 8.5 (no result: esBAF inh) | GAA30 counter inactive | GAA850 confirm inactive
CC(=O)Nc1ccc(/C(C)=N/NC(=O)c2ccc(CN3CCOCC3)cc2)cc1	none (no result: esBAF inh)
CCCNC(=O)N1C[C@@H](C)[C@@H](OC)CN(C)C(=O)c2cc(NC(C)=O)ccc2OC[C@@H]1C	none (no result: Wnt act, FXN GAA850 act, MITF TRPM1 HTS)
O=C(CN1CCOCC1)NCC[C@H]1CC[C@H](NC(=O)Nc2ccc(F)cc2)[C@@H](CO)O1	none (no result: Wnt act, FXN GAA850 act, MITF TRPM1 HTS)
O=C(Nc1ccccc1Cl)c1cccs1	none (no result: Wnt act)
COc1ccccc1-c1cnc2c(c1)C(=O)N([C@@H](C)CO)C[C@H](C)[C@@H](CN(C)C(=O)CN(C)C)O2	none (no result: Wnt act, FXN GAA850 act, MITF TRPM1 HTS)
C[C@H](CO)N1C[C@H](C)[C@H](CN(C)C)Oc2ccc(NS(=O)(=O)c3cn(C)cn3)cc2CC1=O	none (no result: Wnt act, FXN GAA850 act, MITF TRPM1 HTS)
N#C/C(=C/c1ccc(O)c(O)c1)c1nc2ccccc2[nH]1	esBAF inh 57, FXN GAA850 act 9.2 | GAA30 counter 102 | GAA850 confirm 39
S=C(NCc1ccc(Cl)cc1)Nc1ccccc1Cl	none (no result: esBAF inh, Wnt act)
COCCNC(=O)C[C@@H]1CC[C@@H]2[C@H](COC[C@@H](O)CN2C(=O)Nc2ccc3c(c2)OCO3)O1	none (no result: Wnt act, FXN GAA850 act, MITF TRPM1 HTS)
